Laboratory results reported in PubChem BioAssay AID1159580 (chemical genetic matrix, 2015).
Out of some 5,500 compounds screened, about 2,000 (36%) were called active. Inconclusive results (about 18%) are left out. No stated cut-off is given here; in the data, active means normalized growth mostly below about 0.91 (no sharp cut-off); inconclusive means no clear call, values can overlap the other calls; inactive means mostly above about 0.92. The list shows a part of the results.

Assay: chemical genetic growth profiling, strain panel (AID 1159580);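 further: tested at 20 µM; growth read once vehicle control cultures reached saturation at 30 °C; 1 = growth at the plate median or of vehicle wells; lower values mean less growth of the strain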
Details: growth OD

Measured: normalized growth

CCn1cc(C(=O)O)c(=O)c2cnc(N3CCCC3)nc21
inactive: S. cerevisiae deletion strains, locus YKL009W, strain mrt4, active compounds read low 0.987 | S. cerevisiae deletion strains, locus YKL068W, active compounds read low 1 | S. cerevisiae deletion strains, locus YKL085W, strain MDH1 (second series), active compounds read low 0.998 | S. cerevisiae deletion strains, locus YKL085W, strain MDH1, active compounds read low 0.998 | S. cerevisiae deletion strains, locus YKL160W, strain elf1, active compounds read low 0.975 | S. cerevisiae deletion strains, locus YKL190W, strain CNB1, active compounds read low 1 | S. cerevisiae deletion strains, locus YKR001C, strain vps1, active compounds read low 0.943 | S. cerevisiae deletion strains, locus YKR026C, strain gcn3, active compounds read low 1.02 | S. cerevisiae deletion strains, locus YKR091W, strain srl3, active compounds read low 1 | S. cerevisiae deletion strains, locus YLL001W, strain dnm1, active compounds read low 1.02 | S. cerevisiae deletion strains, locus YLL026W, active compounds read low 1 | S. cerevisiae deletion strains, locus YLL041C, strain sdh2, active compounds read low 0.993 | S. cerevisiae deletion strains, locus YLR027C, strain aat2, active compounds read low 0.996 | S. cerevisiae deletion strains, locus YLR039C, strain RIC1, active compounds read low 0.935 | S. cerevisiae deletion strains, locus YLR058C, strain SHM2, active compounds read low 1.01 | S. cerevisiae deletion strains, locus YLR102C, strain apc9, active compounds read low 1 | S. cerevisiae deletion strains, locus YLR113W, strain HOG1, active compounds read low 0.986 | S. cerevisiae deletion strains, locus YLR221C, strain rsa3, active compounds read low 0.994 | S. cerevisiae deletion strains, locus YLR258W, strain gsy2, active compounds read low 1.02 | S. cerevisiae deletion strains, locus YLR262C, strain YPT6, active compounds read low 0.904 | S. cerevisiae deletion strains, locus YLR268W, strain sec22, active compounds read low 0.972 | S. cerevisiae deletion strains, locus YLR320W, strain mms22, active compounds read low 1.03 | S. cerevisiae deletion strains, locus YLR330W, strain CHS5, active compounds read low 1.01 | S. cerevisiae deletion strains, locus YLR342W, strain FKS1 (second series), active compounds read low 1.04 | S. cerevisiae deletion strains, locus YLR342W, strain FKS1, active compounds read low 1 | S. cerevisiae deletion strains, locus YLR357W, strain rsc2, active compounds read low 1.01 | S. cerevisiae deletion strains, locus YLR370C, strain arc18, active compounds read low 0.981 | S. cerevisiae deletion strains, locus YLR371W, strain rom2, active compounds read low 0.998 | S. cerevisiae deletion strains, locus YLR384C, strain iki3, active compounds read low 1.01 | S. cerevisiae deletion strains, locus YLR418C, strain cdc73, active compounds read low 1.09 | S. cerevisiae deletion strains, locus YML016C, strain PPZ1, active compounds read low 0.999 | S. cerevisiae deletion strains, locus YML032C, strain rad52, active compounds read low 0.999 | S. cerevisiae deletion strains, locus YML120C, strain ndi1, active compounds read low 0.981 | S. cerevisiae deletion strains, locus YML124C, strain tub3, active compounds read low 0.993 | S. cerevisiae deletion strains, locus YMR058W, strain fet3, active compounds read low 1 | S. cerevisiae deletion strains, locus YMR078C, strain ctf18, active compounds read low 1 | S. cerevisiae deletion strains, locus YMR125W, strain sto1, active compounds read low 1.01 | S. cerevisiae deletion strains, locus YMR129W, active compounds read low 1 | S. cerevisiae deletion strains, locus YMR205C, strain PFK2, active compounds read low 1.06 | S. cerevisiae deletion strains, locus YMR223W, strain ubp8, active compounds read low 0.98 | S. cerevisiae deletion strains, locus YMR231W, strain pep5, active compounds read low 1 | S. cerevisiae deletion strains, locus YMR263W, strain SAP30, active compounds read low 1.01 | S. cerevisiae deletion strains, locus YMR307W, strain GAS1, active compounds read low 1.06 | S. cerevisiae deletion strains, locus YNL067W, strain RPL9B, active compounds read low 0.998 | S. cerevisiae deletion strains, locus YNL071W, strain lat1, active compounds read low 1 | S. cerevisiae deletion strains, locus YNL128W, strain TEP1, active compounds read low 1.05 | S. cerevisiae deletion strains, locus YNL153C, strain GIM3, active compounds read low 0.996 | S. cerevisiae deletion strains, locus YNL183C, strain NPR1, active compounds read low 0.924 | S. cerevisiae deletion strains, locus YNL209W, strain ssb2, active compounds read low 0.993 | S. cerevisiae deletion strains, locus YNL233W, strain BNI4, active compounds read low 1.02 | S. cerevisiae deletion strains, locus YNL248C, strain rpa49, active compounds read low 0.956 | S. cerevisiae deletion strains, locus YNL250W, strain rad50, active compounds read low 0.996 | S. cerevisiae deletion strains, locus YNL271C, strain bni1, active compounds read low 1.02 | S. cerevisiae deletion strains, locus YNL298W, strain CLA4, active compounds read low 1 | S. cerevisiae deletion strains, locus YNL307C, strain MCK1, active compounds read low 1.03 | S. cerevisiae deletion strains, locus YNL322C, strain KRE1 (second series), active compounds read low 1 | S. cerevisiae deletion strains, locus YNL322C, strain KRE1, active compounds read low 0.999 | S. cerevisiae deletion strains, locus YNR049C, strain mso1, active compounds read low 0.984 | S. cerevisiae deletion strains, locus YNR052C, strain pop2, active compounds read low 0.961 | S. cerevisiae deletion strains, locus YOL006C, strain TOP1, active compounds read low 1.06 | S. cerevisiae deletion strains, locus YOL012C, strain htz1 1.62 | S. cerevisiae deletion strains, locus YOL147C, strain pex11, active compounds read low 0.998 | S. cerevisiae deletion strains, locus YOR001W, strain rrp6, active compounds read low 0.958 | S. cerevisiae deletion strains, locus YOR061W, strain CKA2, active compounds read low 1 | S. cerevisiae deletion strains, locus YOR069W, strain VPS5, active compounds read low 1 | S. cerevisiae deletion strains, locus YOR070C, strain gyp1, active compounds read low 1.01 | S. cerevisiae deletion strains, locus YOR080W, strain dia2, active compounds read low 1.01 | S. cerevisiae deletion strains, locus YOR083W, strain WHI5, active compounds read low 0.968 | S. cerevisiae deletion strains, locus YOR106W, strain vam3, active compounds read low 0.936 | S. cerevisiae deletion strains, locus YOR136W, strain idh2, active compounds read low 0.999 | S. cerevisiae deletion strains, locus YOR144C, strain elg1, active compounds read low 0.988 | S. cerevisiae deletion strains, locus YOR184W, strain ser1, active compounds read low 0.978 | S. cerevisiae deletion strains, locus YOR231W, strain MKK1, active compounds read low 0.983 | S. cerevisiae deletion strains, locus YOR265W, strain rbl2, active compounds read low 1.01 | S. cerevisiae deletion strains, locus YOR270C, strain vph1, active compounds read low 1.02 | S. cerevisiae deletion strains, locus YOR290C, strain snf2, active compounds read low 0.994 | S. cerevisiae deletion strains, locus YOR316C, strain cot1, active compounds read low 1 | S. cerevisiae deletion strains, locus YPL051W, strain arl3, active compounds read low 0.981 | S. cerevisiae deletion strains, locus YPL055C, strain LGE1, active compounds read low 1.02 | S. cerevisiae deletion strains, locus YPL078C, strain atp4, active compounds read low 0.974 | S. cerevisiae deletion strains, locus YPL106C, strain sse1, active compounds read low 1.03 | S. cerevisiae deletion strains, locus YPL240C, strain hsp82, active compounds read low 0.986 | S. cerevisiae deletion strains, locus YPL241C, strain CIN2, active compounds read low 1.01 | S. cerevisiae deletion strains, locus YPL256C, strain CLN2, active compounds read low 0.98 | S. cerevisiae deletion strains, locus YPR119W, strain clb2, active compounds read low 0.996 | S. cerevisiae deletion strains, locus YPR141C, strain kar3, active compounds read low 1 | S. cerevisiae deletion strains, locus YPR163C, strain tif3, active compounds read low 1.02 | S. cerevisiae deletion strains, locus YPR167C, strain met16, active compounds read low 0.986 | S. cerevisiae deletion strains, strain wtn01, active compounds read low 0.987 | S. cerevisiae strains, strain wild type, active compounds read low 1.01
active: S. cerevisiae deletion strains, locus YLR262C, strain YPT6 (second series), active compounds read low 0.789
